High-throughput results from PubChem BioAssay.
Hits are enriched below; roughly 3.7% of the tested compounds scored in any of these assays.
TIM10 inh: inhibits growth of TIM10 yeast strain | S. cerevisiae TIM10 strain growth, BacTiter-Glo luminescence, 24 h | inhibition, % at 10 µM | 1.4% of 330,000 active | AID 463195;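 active = inhibition of 40% or more at the single tested concentration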;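 also: wild-type TIM10 isogenic control strain grown at permissive 25 °C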
tim10-1 inh: inhibits growth of tim10-1 mutant yeast; 2.2% of 330,000 active; S. cerevisiae tim10-1 ts strain growth, BacTiter-Glo, 24 h; AID 463190; inhibition, % at 20 µM;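 active = inhibition of at least 40%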;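 also: mutant grown at 25 °C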
PfHsp90 set2: inhibits growth of yeast expressing Plasmodium falciparum Hsp90 | inhibition, % at 9.4 µM | 0.32% of 310,000 active | AID 504621 | S. cerevisiae expressing PfHsp90, BacTiter-Glo ATP, 48 h; yeast lacking PDR1 and PDR3 efflux regulators;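 active = every replicate shows inhibition above about 80%, whatever the replicate mean, limit read from the data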
V-ATPase pH: alters yeast V-ATPase proton transport; AID 504577; S. cerevisiae, pHLuorin cytosolic pH fluorescence; response, % at 10 µM; 0.37% of 350,000 active; in the data active = response mostly above about 7.3%, no sharp cut-off; inactive = mostly below about 5.4%; also: actives read high
tim23-1 inh: inhibits growth of tim23-1 mutant yeast. S. cerevisiae tim23-1 growth, BacTiter-Glo luminescence, 24 h. inhibition, % at 20 µM. 1.3% of 330,000 active. AID 463212;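 active = growth inhibition of the mutant yeast at or above 50%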;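 also: temperature-sensitive mutant grown at 25 °C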
tim10-1 confirm: tim10-1 yeast growth inhibition, confirmed. shares compounds with tim10-1 inh. S. cerevisiae tim10-1 ts strain growth, BacTiter-Glo, 24 h. 56% of 7,400 active. inhibition, % at 20 µM;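 active = inhibition of yeast growth at or above a set limit in either of two repeat tests at 20 µM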;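 also: tim10-1 mutant grown at permissive 25 °C to find synthetic lethal compounds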
TIM10 conf: TIM10 yeast growth inhibition, confirmed; AID 463215; S. cerevisiae tim10 strain growth, BacTiter-Glo luminescence, 24 h; 63% of 4,600 active; shares compounds with TIM10 inh; inhibition, % at 10 µM;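 active = inhibition of yeast growth at or above a set limit in either of two replicates at 10 µM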; also: this counterscreen used the strain with wild-type TIM10
tim23-1 conf: tim23-1 yeast growth inhibition, confirmed | shares compounds with tim23-1 inh | S. cerevisiae tim23-1 growth, BacTiter-Glo luminescence, 24 h | inhibition, % at 20 µM | 83% of 4,400 active;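 active = inhibition above about 39% in either of two replicate wells at 20 µM, limit read from the data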;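 also: temperature-sensitive tim23-1 mutant grown at 25 °C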
Numbers stand for hits; . = inactive; / = no result shown.

SMILES | TIM10 inh | tim10-1 inh | PfHsp90 set2 | V-ATPase pH | tim23-1 inh | tim10-1 confirm | TIM10 conf | tim23-1 conf
C/C(N)=C(/C#N)C(=O)CN1C(=O)NC(Cc2c[nH]c3ccccc23)C1=O (configuration not stated) | . | . | . | . | . | / | / | /
N/C(Cc1ccc([N+](=O)[O-])cc1)=N\OC(=O)c1ccc2ccccc2c1 | 89.9 | 54.3 | . | . | 81.1 | 46.8 | 88.6 | 92.2
Nc1nonc1-n1nnc(C(=O)N/N=C/c2ccc(OCc3ccccc3)cc2)c1CN1CCCCC1 | . | . | . | . | . | / | / | /
C=CC[C@@H](Cc1ccc(F)cc1)C(=O)OC[C@@H]1CCCN1C(=O)[C@@H](CC=C)CC(=O)N[C@H](CO)Cc1ccccc1 | . | . | . | . | . | / | / | /
O=S(=O)(c1ccc(NC(=S)NCc2ccc(F)cc2)cc1)N1CCOCC1 | . | . | . | . | . | / | / | /
CC1CCCCC1NC(=O)/C(C#N)=C/c1ccc2c(c1)OCCO2 (configuration not stated) | 55 | 50 | / | / | 63 | 53 | . | 62
O=C(CSc1cccs1)Nc1cccc2ccccc12 | . | . | . | . | . | / | / | /
O=C1NN=C(c2ccc(Cl)cc2)CC1c1cccc(Cl)c1 (configuration not stated) | . | 41 | / | . | 56 | . | / | 54
Cc1ccc(NC(=S)NNC(=O)c2ccccc2O)c(C)c1 | . | . | . | . | . | / | / | /
Cc1nc(N)sc1-c1csc(Nc2ccccn2)n1 | / | / | . | . | / | / | / | /
Oc1ccc(/C=C/c2nc(-c3ccccc3O)n(-c3ccccc3)n2)cc1 | . | 60 | / | . | 59 | 51 | / | 64
Cc1cccc(/C=N/NC(=O)c2ccc3c(c2)OCCO3)c1O | 65.2 | 49.7 | . | . | 62.6 | 45.8 | 68.3 | 75.9
NNc1nc(-c2ccccc2)cc(-c2ccccc2O)n1 | 48 | 44 | . | . | 55 | 47 | 42 | 59
O=C1c2cccc3c2[C@H](CCC3)CN1[C@@H]1CN2CCC1CC2 | . | . | / | / | . | / | / | /
CCN(Cc1nc(-c2cccc(C)c2)no1)C(=O)c1ccc2c(c1)OCO2 | . | . | . | . | . | / | / | /
Cc1cccc(C(=O)O/N=C(\N)Cc2ccc([N+](=O)[O-])cc2)c1 | 87.4 | 40.2 | . | . | 80.6 | 57.9 | 90.6 | 90.7
CC(C)Cn1cnc2c1c(=O)n(CC(=O)NC(=O)NC(C)(C)C)c(=O)n2Cc1ccccc1 | . | . | . | . | . | / | / | /
Cc1ccc(S(=O)(=O)N2CCSC2=Nc2ccccc2)cc1 | . | . | / | / | . | / | / | /
S=C(NCc1ccncc1)Nc1cccc(Cl)c1 | . | . | . | . | . | / | / | /
CCOC(=O)CCn1c(CC(=O)OCC)nc2ccccc21 | . | . | . | . | . | / | / | /
O=C(Nc1cc(Cl)cc(Cl)c1)c1cccc(OC(F)F)c1 | 68 | 79 | / | . | 85 | 79 | 66 | 72
CC1=NN(C(N)=S)C(=O)C1N=Nc1ccc(C)cc1C (configuration not stated) | . | . | / | / | . | / | / | /
CCn1cnnc1SCC(=O)NCC1COc2ccccc2O1 (configuration not stated) | . | . | . | . | . | / | / | /
CC(=O)Nc1ccc(/C=C(\C#N)C(=O)NC2CCCCC2)cc1 | 49 | 46 | . | . | 66 | 48 | 56 | 62
COc1cccc(/C=N/NC(=O)c2c(C)nc3ccc(Cl)cn23)c1O | 48 | . | . | . | 59 | / | 65 | 58
SMILES | TIM10 inh | tim10-1 inh | PfHsp90 set2 | V-ATPase pH | tim23-1 inh | tim10-1 confirm | TIM10 conf | tim23-1 conf
COc1cc(NC(=O)CSc2nnnn2Cc2ccccc2)cc(OC)c1 | . | . | . | . | . | / | / | /
Cc1cc2nc3c(=O)n(CCc4ccccc4)c(=O)[nH]c3nc2cc1N | . | . | . | . | . | / | / | /
COc1cccc(C(=O)NC(=S)Nc2ccccc2N2CCOCC2)c1 | . | 44 | . | . | 53 | 30 | / | 46
O=C(NC(=S)NC1CCCc2ccccc21)c1ccco1 (configuration not stated) | 43 | 51 | . | . | 52 | 41 | 43 | 58
O=[N+]([O-])c1cccc(S(=O)(=O)NCc2ccncc2)c1 | . | . | . | . | . | / | / | /
CC(C)Oc1ccc(C(=O)NC(=S)Nc2ccc(CN3CCOCC3)cc2)cc1 | . | . | . | . | . | / | / | /
Cc1ccn2cc(C(=O)Nc3nnc(C)s3)nc2c1 | . | . | . | . | . | / | / | /
CCCc1cc(C(=O)NNC(=S)NCC)c2ccccc2n1 | . | . | . | . | . | / | / | /
Cc1ccc(NC(=O)COc2ccccc2C#N)cc1S(=O)(=O)N1CCCCCC1 | . | . | . | . | . | / | / | /
COc1ccccc1N1CCN(C(=O)NCc2ccc(Cl)cc2)CC1 | . | . | . | . | . | / | / | /
CCn1c(C)c(C)c2cc(C(=O)NCCCN3CCCC3)ccc21 | . | . | . | . | . | / | / | /
O=C(CN1C(=O)c2ccccc2S1(=O)=O)c1ccccc1F | . | . | . | . | . | / | / | /
COc1ccc(C(=O)NN2C(=O)C3CCC(C)(C2=O)C3(C)C)cc1 (configuration not stated) | . | . | . | . | . | / | / | /
COc1ccccc1-n1cnc2cc(NC(=O)c3ccco3)ccc21 | 44 | . | . | . | 56 | / | 37 | 68
NNC(=O)c1nc(-c2ccccc2)cc(-c2ccccc2)n1 | . | 42 | . | . | 63 | . | / | 67
COc1cccc(NC(=O)Nc2ccc(C(C)(C)C)cc2)c1 | 49.0 | 57.1 | . | . | 58.0 | 45.6 | 60.0 | 74.7
C/C(=N\Nc1nc(-c2ccccc2)cs1)c1cccs1 | . | . | . | . | . | / | / | /
O=[N+]([O-])c1cccc(-c2nc3ccccc3s/c2=N/O)c1 | 57 | 71 | . | . | 82 | 55 | 69 | 54
CN=C1S/C(=C\c2ccc(O)c(Br)c2)C(=O)N1C | . | 56 | . | . | 62 | 50 | / | 63
COCCN(C(=O)CCl)C(C(=O)NC1CCCCC1)c1ccccc1C (configuration not stated) | 47 | 55 | . | . | 50 | 44 | . | 53
COc1cc(/C=C/C(=O)N2CCC=CC2=O)cc(OC)c1OC | 57 | 58 | . | . | 59 | 40 | 45 | 54
N#Cc1c2ccc([N+](=O)[O-])cc2[n+]([O-])n1-c1ccccc1 | 66 | 61 | 91 | 28 | 75 | . | 66 | .
Cc1ccc(S(=O)(=O)N(OCc2ccccc2)C(C)C(=O)O)cc1 (configuration not stated) | . | . | / | . | . | / | / | /
Cn1nc(C(=O)NCCCN2CCCCC2)c2c1-c1ccccc1SC2 | . | . | . | . | . | / | / | /
